The text below walks through data of PubChem BioAssay (Tox21).

Inconclusive results are not listed. A number with no mark means an inactive call. The source made the active and inactive calls. Calls come from the whole dose curve; as a rule, active = well fitted cell-killing curve with a large enough effect in the repeat runs; inconclusive = weak or mixed curves; inactive = flat fitted curve, though single readings scatter.
% is set by controls: 0 for no effect and ±100 for the full control effect; potency is the fitted concentration of half-maximal effect.

The nature of the test: qHTS assay to identify small molecule antagonists of the TGF-beta/Smad signaling pathway - cell viability counter screen (AID 1346824). Note: nearly all actives have a fitted effect of over 50% in size. As to conditions: SBE-bla HEK293T viability, CellTiter-Glo luminescence; series mostly up to 76.8 µM; viability change, negative = cytotoxic: at the top concentration. The text has this:
U.S. Tox21 Program National Center for Advancing Translational Sciences [NCATS] NIH Chemical Genomics Center [NCGC] U.S. Environmental Protection Agency [EPA] National Institutes of Environmental Health Sciences [NIEHS] National Toxicology Program [NTP] U.S. Food and Drug Administration [FDA] Tox21 Assay Overview: Transforming growth factor beta (TGF-beta) superfamily consists of a large number of structurally related dimeric proteins that act as hormones or local mediators in regulating a wide range of biological functions. This superfamily includes TGF-betas themselves, the bone morphogenetic proteins (BMPs) and the activins. These ligands induce oligomerization of serine/threonine receptor kinases and phosphorylate the cytoplasmic signaling molecules of Smad protein family. CellSensor SBE-bla HEK 293T cell line (Life Technologies, Carlsbad, CA), responsive to TGF-beta was used to screen Tox21 10K compound library for identification of agonists/antagonists of the Smad signaling pathway. This cell line contains a beta-lactamase reporter gene under control of the Smad binding element (SBE) stably integrated into HEK 293T cells. Also cytotoxicity of the compounds was tested in parallel by measuring the cell viability using CellTiter-Glo assay system in the same wells.
Tox21 Assay Protocol Summary: SBE-bla HEK 293T cells were dispensed at 4,000/well in 5 uL of assay medium into black wall/clear-bottom 1536-well plates using a Multidrop Combi (ThermoFisher Scientific, Waltham, MA) dispenser. After the assay plates were incubated at 37 C and 5% CO2 for an overnight, 23 nL of compounds dissolved in DMSO, positive controls or DMSO only was transferred to the assay plate by a Pintool station (Kalypsys, San Diego, CA). Compound transfer was followed by the addition of 1 uL of 0.25 ng/mL TGF-beta1 or assay buffer using two separate tips of Flying Reagent Dispenser (FRD, Aurora Discovery, San Diego, CA). The assay plates were incubated at 37 C and 5% CO2 for 5 hr. One uL of LiveBLAzer B/G FRET substrate (Life Technologies) was added using a Flying Reagent Dispenser (FRD, Aurora Discovery, San Diego, CA) and the plates were incubated at room temperature for 2 hr. Fluorescence intensity (405 nm excitation, 460 nm and 530 nm emissions) was measured using an Envision plate reader (PerkinElmer, Shelton, CT). For cytotoxicity read, 4 uL of CellTiter-Glo reagent (Promega Corporation, Madison, WI) was added to each well of the assay plates using FRD. After 30 min incubation at room temperature, the luminescence intensity was measured using ViewLux plate reader (PerkinElmer).
For `CCCCCCCCCCOCC(O)CN` (stereo not given), the “viability change, negative = cytotoxic” value was -21.6% [at 35.3 µM].

As for `CO[C@H]1C=CO[C@@]2(C)Oc3c(C)c(O)c4c(O)c(cc(O)c4c3C2=O)NC(=O)/C(C)=C\C=C/[C@H](C)[C@H](O)[C@@H](C)[C@@H](O)[C@@H](C)[C@H](OC(C)=O)[C@@H]1C`, the “viability change, negative = cytotoxic” value is -2.47%.

Take `CCCCCCCCCCCCCCCC`: the “viability change, negative = cytotoxic” value is -2.72%.

For `O=Nc1ccc(NO)cc1`, the “viability change, negative = cytotoxic” value was 0.179%.

`C=CC/C=C/C/C=C/C/C=C/C`: the “viability change, negative = cytotoxic” value is -8.44%.

Regarding `Cc1cc(=O)[nH]c(=O)[nH]1`, the “viability change, negative = cytotoxic” value was 16.4%.

Consider `CC(C)c1ccccc1N`, for which the “viability change, negative = cytotoxic” value was -2.04%.

As to `c1cc[nH]c1`, the “viability change, negative = cytotoxic” value is -1.43%.

Take `COc1ccccc1OCCNCC(O)COc1cccc2[nH]c3ccccc3c12` (stereo not given): the “viability change, negative = cytotoxic” value was -5.28% [at 35.3 µM].

Regarding `CCC(C)c1ccccc1` (stereo not given), the “viability change, negative = cytotoxic” value is 8.77%.

Consider `Cc1ccc(CCn2c3c(c4cc(Cl)ccc42)CN(C)CC3)cn1`, for which the “viability change, negative = cytotoxic” value is -12.8% [at 35.3 µM].

As to `CCCCCCCCCCCC(=O)N(CC)CC`, the “viability change, negative = cytotoxic” value is -13.8%.

In the case of `Cc1cccc(Br)c1`, the “viability change, negative = cytotoxic” value was 0.771%.

Consider `CCN(CC)CCCN(c1ccccc1)C1Cc2ccccc2C1`, for which the “viability change, negative = cytotoxic” value was -13% [at 35.3 µM].

As for `Cc1ccc(-n2[nH]c(C)c(N=Nc3cccc(-c4cccc(C(=O)O)c4)c3O)c2=O)cc1C`, the “viability change, negative = cytotoxic” value is 1.35% [at 35.3 µM].

For `CCCN(CCc1cccs1)[C@H]1CCc2c(O)cccc2C1`, the “viability change, negative = cytotoxic” value is -9.65% [at 35.3 µM].

Consider `Oc1ccc(-c2ccccc2)c(Cl)c1`, for which the “viability change, negative = cytotoxic” value is -13.8%.

As for `CC1CCCCC1`, the “viability change, negative = cytotoxic” value is -23.9%.

For the compound `COc1ccc(-n2nc(CCC(=O)N(C)O)cc2-c2ccc(Cl)cc2)cc1`, the “viability change, negative = cytotoxic” value was 12.5% [at 35.3 µM].

Regarding `CCCCCCCC/C=C/CCCOC(C)=O`, the “viability change, negative = cytotoxic” value was 2.27%.

Consider `CCN1CCN(c2cc(-c3ccc(F)cc3)c3c(n2)CCCCCC3)CC1`, for which the viability change, negative = cytotoxic is 0.113% [at 15.8 µM].

With `COc1cc(C=C2CCC/C(=C\c3ccc(O)c(OC)c3)C2=O)ccc1O`, the “viability change, negative = cytotoxic” value was 9.37% [at 35.3 µM].

With `CCCCCCCC/C=C\CCCCCCCC(=O)OCCOC(=O)CCCCCCC/C=C\CCCCCCCC`, the “viability change, negative = cytotoxic” value is 18.7%.

As to `Cc1occc1SSc1ccoc1C`, the “viability change, negative = cytotoxic” value is -5.32%.

On to `CCC1CCCCC1`, for which the “viability change, negative = cytotoxic” value was -18.7%.

Take `CO[Si](CCCNCCNCCN)(OC)OC`: the “viability change, negative = cytotoxic” value was -9.07%.

For `Cc1cccc(C)n1`, the “viability change, negative = cytotoxic” value was -3.86%.

As for `CC(C)(C)C1=CC(=O)C=C(C(C)(C)C)C1=O`, the “viability change, negative = cytotoxic” value was 14.1%.

Turning to `COc1cccc(OC)c1O`, the “viability change, negative = cytotoxic” value is 10.9%.

With `CCCOc1sc(C(=O)N2CCC(c3cc(CN)ccc3F)CC2)c(C)c1Br`, the Potency is 50.4 µM (active).

For the compound `CCN(CC)CCSC(=O)C(c1ccccc1)c1ccccc1`, the “viability change, negative = cytotoxic” value was -0.298% [at 35.3 µM].

For `CCCCCCS`, the “viability change, negative = cytotoxic” value is -0.443%.

For the compound `Nc1ccc2cc3ccc(N)cc3nc2c1`, the “viability change, negative = cytotoxic” value was 12.8% [at 35.3 µM].

In the case of `CCCCCCC(C)Nc1ccc(Nc2ccccc2)cc1` (stereo not given), the “viability change, negative = cytotoxic” value is -23.8%.

Take `CC1(C)COCN1`: the “viability change, negative = cytotoxic” value was 12.6%.

Turning to `O=C1OC(=O)c2ccc3c4c(ccc1c24)C(=O)OC3=O`, the “viability change, negative = cytotoxic” value was 5.68%.

Turning to `O=C1c2c(O)ccc([N+](=O)[O-])c2C(=O)c2c([N+](=O)[O-])ccc(O)c21`, the Potency was 48.5 µM (active).

As for `Cc1cncc(C)c1`, the “viability change, negative = cytotoxic” value was 6.43%.

Turning to `[O]=[Zr]`, the “viability change, negative = cytotoxic” value is 4.94%.

For the compound `CC(C)=C1CC[C@@H](C)CC1=O`, the “viability change, negative = cytotoxic” value is 9.49%.
